ST2 IL33 inh: inhibitors of human ST2 (IL1RL1) binding to IL-33, primary screen, biochemical, AlphaLISA; AlphaLISA ST2-Fc/biotin-IL-33 interaction, 1 h; inhibition, % for hits at 17 µM; AID 1259354, 2018; hit rate 2.3% among 78,000; Interleukin-1 receptor-like 1 (Homo sapiens), Q01638; in the data active = inhibition above about 30%
Target sequence (Q01638 whole entry, looked up): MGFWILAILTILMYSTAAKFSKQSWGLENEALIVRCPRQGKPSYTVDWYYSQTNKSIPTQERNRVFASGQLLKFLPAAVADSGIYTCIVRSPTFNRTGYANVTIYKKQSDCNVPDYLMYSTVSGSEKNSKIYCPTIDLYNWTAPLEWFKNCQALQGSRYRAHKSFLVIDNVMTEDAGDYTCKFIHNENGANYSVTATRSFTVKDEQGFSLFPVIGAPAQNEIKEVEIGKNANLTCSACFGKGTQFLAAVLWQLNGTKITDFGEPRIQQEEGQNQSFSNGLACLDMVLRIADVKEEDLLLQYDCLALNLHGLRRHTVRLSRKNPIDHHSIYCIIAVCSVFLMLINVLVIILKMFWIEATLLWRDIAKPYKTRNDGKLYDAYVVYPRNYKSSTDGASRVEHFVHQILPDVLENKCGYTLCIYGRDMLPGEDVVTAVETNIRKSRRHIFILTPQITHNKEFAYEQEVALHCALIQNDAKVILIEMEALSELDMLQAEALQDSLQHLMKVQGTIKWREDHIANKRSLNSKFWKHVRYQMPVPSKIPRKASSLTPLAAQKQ
The depositor's hits bear a star; i = inactive. The entries come from a sample that favours hits as a whole.

SMILES	ST2 IL33 inh
Cc1cc(N2CCN(C)CC2)nc2ccc(NC(=O)CCC(=O)N(C)C3CCCCC3)cc12	i
CCCn1c(CN2CCOCC2)nc2c1c(=O)[nH]c(=O)n2C	i
Cc1cc([N+](=O)[O-])c(C)cc1-c1ccc(/C=C(\C#N)c2nc3ccccc3[nH]2)o1	38%*
CCOc1ccc(OCCn2cnc3ccccc3c2=O)cc1	i
CC1=C[C@@H](CNCCN2CCOCC2)[C@H](C(C)C)C[C@H]1Cc1nnc(-c2cncn2C)o1	i
O=c1ccn(-c2ccccc2)[nH]1	i
CCNc1ncc(C(=O)N2CCCC3(C=Cc4ccccc4O3)CC2)cn1 (centres undefined)	i
Cc1ccc(NC2SC(=O)N(c3cccc(C)c3)C2=O)cc1 (centres undefined)	i
COc1ccc(-n2c(=O)[nH]c3cc(C(=O)O)ccc3c2=O)cc1OC	i
CC1=C(C(=O)Nc2ccccn2)C(c2cccc(Br)c2)C2=C(CC(C)(C)CC2=O)N1 (centres undefined)	i
O=C(Cn1c(=O)sc2ccccc21)NCc1ccccc1F	i
O=C(c1ccccc1Cl)N1CCN(c2ccc([N+](=O)[O-])cc2)CC1	i
CC(C)C(NS(=O)(=O)c1cccc2nsnc12)C(=O)NC1CCCC(C)C1C (centres undefined)	i
COc1ccc(N2C(=O)C(O)=CC2(OC)c2ccccc2)cc1 (centres undefined)	45%*
O=c1/c(=C/c2ccccc2F)sc2nc3ccccc3n12	i
Cc1ccc(C(N)=O)cc1-c1ccc2[nH]ccc2c1	i
COc1ccc2cc3cc(C(=O)NCC4CCCO4)oc3nc2c1 (centres undefined)	i
CCC1=NN(C(=O)c2cccc([N+](=O)[O-])c2)C(O)(C(F)(F)F)C1 (centres undefined)	i
Cc1cc(OCC(O)CNC(C)(C)C)ccc1C(C)C (centres undefined)	i
CCOc1ccc(N=C2C(=O)N(CN3CCN(c4ccccc4)CC3)c3ccccc32)cc1	i
CC(=O)Nc1ccc(S(=O)(=O)N(C(C)C)C(C)C)cc1	i
COc1cc(C=O)cc(Cl)c1OCc1ccc(Br)cc1	i
COc1ccc(NC(=O)CN2CCN(Cc3ccc4c(c3)OCO4)CC2)cc1	i
Cc1onc(-c2ccccc2)c1C(=O)Nc1cc2cccc([N+](=O)[O-])c2oc1=O	46%*
COc1ccc(-n2nc3c(c2NC(=O)c2cc(OC)c(OC)c(OC)c2)CS(=O)C3)cc1 (centres undefined)	i
SMILES	ST2 IL33 inh
CC(=O)c1ccc(NC(=O)c2ccc(-c3ccccc3)cc2)cc1	30%*
Cc1c(C(=O)Cc2ccccc2)n(C)c2ccccc12	37%*
Cc1nc(S(=O)(=O)c2ccccc2)c(N(C)C)o1	i
COc1ccc(S(=O)(=O)Nc2ccccc2F)cc1OC	i
COc1cccc(C2=NN(C(C)=O)C3(CCCC3)O2)c1	i
Cc1ccc2c(c1)CN(CC(=O)NCc1cn3c(C)cccc3n1)CC(c1ccsc1)O2 (centres undefined)	i
O=C1CC(c2ccccc2)CC2=C1C(c1ccccc1Br)Nc1ccccc1N2 (centres undefined)	i
O=C1OC(c2cccc([N+](=O)[O-])c2)=N/C1=C\c1cccc(I)c1	i
Cc1ccc(/C=C2/Sc3ccccc3N(CC(=O)NCc3ccccn3)C2=O)cc1	32%*
COC(=O)c1cccc(NC(=S)N[C@H]2CO[C@H]3[C@@H]2OC[C@H]3OC(=O)Nc2ccc(C(C)C)cc2)c1	68%*
O=C(NCCN1CCCC1)c1cn(-c2ccc(F)cc2F)c(=O)c2ccccc12	i
COc1ccc(/C=C2/C(=O)N(c3ccc(Cl)c(Cl)c3)N=C2C)cc1OC	65%*
CCn1c(C2CCN(C3CCN(c4ccccc4)CC3)CC2)nn(C)c1=O	i
NC(=O)c1ccc(NC(=O)CCNC2CCCc3ccccc32)cc1 (centres undefined)	i
COc1cc(/C=C2/C(=O)NN(c3ccc(C)c(Cl)c3)C2=O)cc(OC)c1OC	i
O=C1N(CCc2ccccc2)C[C@@H]2C[C@@H](c3cnc(-c4ccccc4)s3)N3CCC[C@@]123	i
O=C(N/C(=C/c1cccnc1)C(=O)N1CCCC1)c1ccco1	i
Cc1ccc(C23C[C@@H]4C[C@@H](CC(O)(C4)C2)C3)cc1[N+](=O)[O-]	44%*
Cc1cccc2oc(-c3cc(N=Cc4cc([N+](=O)[O-])ccc4O)ccc3O)nc12	32%*
CN1CCc2cc(Cl)c(O)cc2[C@@H](c2ccccc2)C1	i
O=C1Nc2cc(Cl)c(Cl)cc2N(O)N1c1ccc(F)cc1	i
O=C(COc1ccc(Br)cc1)N1CCCC1	i
CCCCSc1nnc2c(n1)OC(c1ccccn1)Nc1ccccc1-2 (centres undefined)	i
Cc1ccc(S(=O)(=O)N2CCN(c3nc(-c4ccc(C)o4)cs3)CC2)cc1	37%*
O=C(Nc1cc(Cl)ccc1Cl)c1ccc(F)cc1	i
SMILES	ST2 IL33 inh
COc1ccc(C2C(C(=O)Nc3ccccc3OC)c3cc(OC)c(OC)cc3C(=O)N2C)cc1 (centres undefined)	i
O=C(Nc1cccc(F)c1)c1ccccc1C(=O)c1ncc[nH]1	i
c1cncc(NCCNC2CCC3(CCNCC3)CC2)c1	i
Cc1ccc(NC(=O)Cn2c(-c3ccc4c(c3)OCO4)cn(-c3ccccc3)c2=O)cc1	31%*
COc1ccc(Oc2nc3c(c(=O)n(C)c(=O)n3C)n2Cc2cccc(Br)c2)cc1	i
COc1cc(N/C=C(/C#N)c2nc(-c3ccc(OC)c(OC)c3)cs2)c(OC)cc1Cl	40%*
Cn1ccnc1SCC(=O)Nc1ccccc1C(F)(F)F	i
O=C(Nc1ccccc1Cl)c1cc2ccccc2oc1=O	i
Nc1ccc(Br)cc1-c1nc2ccccc2[nH]c1=O	i
COc1ccc(-c2nnc3ccc(SCC(=O)N4CCC(C)CC4)nn23)cc1	i
Cc1ccc(NC(=O)CCC(=O)Nc2ccc(C)c(C)c2)cc1C	i
Cc1ccc(S(=O)(=O)N2CCCCC2)cc1	i
CCn1nc(C)c(C(=O)N2CCCC(O)(CO)CC2)c1C (centres undefined)	i
COc1ccc(C2SCCN2S(=O)(=O)c2ccc(Br)cc2)cc1[N+](=O)[O-] (centres undefined)	i
COc1ccccc1C1C(C#N)=C(N)SC(N)=C1C#N	i
O=C(CSc1nnc(-c2ccco2)n1-c1ccccc1)c1ccc(Cl)cc1	i
O=C(Nc1cccc(-c2cc3ccccc3[nH]2)c1)C1CCCN(Cc2ccccn2)C1 (centres undefined)	i
Cc1cccc(NC(=O)N2CCC(n3c(C)nc4cccnc43)CC2)c1C	i
Cc1cccc(-c2nc3cc([N+](=O)[O-])ccc3o2)c1	i
CC1(C)Cc2nc3sc4c(OCC(N)=O)ncnc4c3cc2CO1	i
O=C1NC(c2cccc(Br)c2)Nc2ccccc21 (centres undefined)	i
CCNC(=O)O[C@@H]1CO[C@H]2[C@@H]1OC[C@@H]2NC(=S)Nc1cccc(C#N)c1	92%*
O=C(O)[C@H]1O[C@@H](Oc2cc(O)c3c(=O)cc(-c4ccc(O)cc4)oc3c2)[C@H](O)[C@@H](O)[C@@H]1O	i
O=C(c1nn2cc(Br)cnc2c1Br)N1CCOCC1	i
